# Measured values taken from PubChem BioAssay (EPA / NIEHS).
# Active and inactive are the calls of the source. Rule for the calls: active = hit-call score of the fitted dose curve at least 0.9, where 1 is the maximum; inactive = score below 0.9.
# Assay: ATG_EGR_CIS: Attagene CIS-FACTORIAL HepG2 Assay for human Early Growth Response 1 (EGR1) (AID 2282938)
# Details: HepG2 Attagene CIS-FACTORIAL EGR reporter mRNA; actives raise or lower the signal
# Protocol: ATG_CIS is a cell-based, multiplexed-readout assay that uses HepG2, a human liver cell line, with measurements taken at 24 hours after chemical dosing in a 24-well plate.ATG_EGR_CIS is one of 52 assay component(s) measured or calculated from the ATG_CIS assay. It is designed to make measurements of mRNA induction, a form of inducible reporter, as detected with fluorescence intensity signals by Reverse transcription polymerase chain reaction (RT-PCR) and Capillary electrophoresis technology.Data from the assay component ATG_EGR_CIS was analyzed into 1 assay endpoint. This assay endpoint, ATG_EGR_CIS, was analyzed with bidirectional fitting relative to DMSO as the negative control and baseline of activity. Using a type of inducible reporter, measures of mRNA for gain or loss-of-signal activity can be used to understand the reporter gene at the transcription factor-level as they relate to the gene EGR1. Furthermore, this assay endpoint can be referred to as a primary readout, because this assay has produced multiple assay endpoints where this one serves a reporter gene function. To generalize the intended target to other relatable targets, this assay endpoint is annotated to the dna binding intended target family, where the subfamily is zinc finger.
# Human liver HepG2 cells are transiently transfected with multiple reporter transcription units (MRTUs) in 6-well plates using FuGene 6 reagent (Roche; 3 ml FuGene/1 mg DNA). The MRTU constructs are regulated by a cis-regulating element (promoter). […] A major difference between the CIS and TRANS system is that in CIS activities of endogenous TFs are measured, whereas the TRANS assay evaluates changes in activities of exogenous, chimeric NR-Gal4 proteins. […] At the end of 24 hour incubation, total RNA was isolated using TriZol reagent (Invitrogen). The isolated RNA is then reverse-transcribed using oligo(dT) primer and Mo-MLV reverse transcriptase (Invitrogen) with DNAse I (Ambion) treatment for 30 min. The one-tenth of the produced cDNA was amplified by PCR using Taq DNA polymerase (Invitrogen) and two reporter sequence-specific primers. The PCR products were fluorescently labeled by primer extension with 6-arboxyfluorescein (6-FAM) 5'-labeled reporter sequence-specific primer (2 min at 95 C, 20 s at 68 C and 10 min at 72 C) and these products were digested with 5U of HpaI (New England Biolabs) for 2h at 37 C. The fragments were purified using Qiaquick PCR columns (Qiagen), analyzed on an ABI 3130xL genetic analyzer (Applied Biosystems) with peak positions identified by using a set of X-rhodamine (ROX)-labeled MapMarker1000 molecular weight standards (BioVentures). The raw capillary electrophoresis data was processed using Attagraph software (Attagene).
Compound,outcome,AC50
C=C(C)C(=O)OCCOC(=O)C(=C)C,inactive,
C1CCSC1,inactive,
C=Cc1ccc(OC(C)=O)cc1,inactive,
CC(C)CCCCCOC(=O)CS,inactive,
CC(C)(CO)COC(=O)C(C)(C)CO,inactive,
NC(=O)Nc1ccccc1,inactive,
CCCCC/C=C\C/C=C\CCCCCCCC(=O)O,,72.5 µM (active)
O=S(=O)(O)c1ccc(Nc2nc(Nc3ccc(C=Cc4ccc(Nc5nc(Nc6ccc(S(=O)(=O)O)cc6)nc(N(CCO)CCO)n5)cc4S(=O)(=O)O)c(S(=O)(=O)O)c3)nc(N(CCO)CCO)n2)cc1,inactive,
CCOC(=O)c1ccc(C)cc1,inactive,
O=C(Oc1ccccc1)c1ccccc1C(=O)Oc1ccccc1,inactive,
CCCCCCCCCCCC(C)=O,inactive,
Fc1ccc(Br)cc1,inactive,
CCc1occc(=O)c1O,inactive,
C=CC(=O)NC(C)(C)C,inactive,
CC1=CC(C)C(C=O)CC1 (stereo not given),inactive,
C=CC(=O)OCC(C)OCC(C)OCC(C)OC(=O)C=C (stereo not given),,79.7 µM (active)
CCCCOCCOCCOC(C)=O,inactive,
C[Si]1(C)O[Si](C)(C)O[Si](C)(C)O[Si](C)(C)O[Si](C)(C)O1,inactive,
C=C(C)C1CC=C(C)CC1 (stereo not given),inactive,
CC1CCC(=O)C1=O (stereo not given),inactive,

Compound,outcome,AC50
CC(C)c1cccc(C(C)C)c1N,inactive,
COCC(=O)O,inactive,
c1ccc(Nc2cccc3ccccc23)cc1,,46.8 µM (active)
O=C(O)CC(C(=O)O)S(=O)(=O)O (stereo not given),inactive,
CN1CCN(C)CC1,inactive,
O=C(O[C@@H]1Cc2c(O)cc(O)cc2O[C@@H]1c1cc(O)c(O)c(O)c1)c1cc(O)c(O)c(O)c1,inactive,
CCCCCCCCCCCCCc1ccccc1,inactive,
C/C=C/C=C/CCCCCCCO,,100 µM (active)
O=C1CCCCCCCCCCC1,inactive,
N#Cc1ccc(C(c2ccc(C#N)cc2)n2cncn2)cc1,inactive,
CCCCOCCOC(=O)COc1ccc(Cl)cc1Cl,inactive,
CCCCCCOc1ccc(N)cc1,inactive,
CCc1cccc(C)c1N,inactive,
[Cl][Sc]([Cl])[Cl],inactive,
NNS(=O)(=O)c1ccc(Oc2ccc(S(=O)(=O)NN)cc2)cc1,inactive,
C=CC(C)(O)CC/C=C(\C)CC (stereo not given),inactive,
C=C[C@@]1(C)CC(=O)[C@]2(O)[C@@]3(C)[C@@H](O)CCC(C)(C)[C@@H]3[C@H](O)[C@H](OC(C)=O)[C@@]2(C)O1,inactive,
CC12CCC(CC1)C(C)(C)O2,inactive,
COC(Cc1ccccc1)OC,inactive,
CC(=O)OCC=C(C)C,inactive,
